High-throughput results: PubChem, several laboratories
M1 antagonist – blocks the rat M1 muscarinic receptor response to acetylcholine; P08482; CHO-M1 cells, Fluo-4 calcium, ACh EC80 antagonist mode; hits give low values; B-score at 10 µM; AID 628; 64,000 tested, 3.4% active;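 active = calcium fluorescence response, raw or row-and-column corrected B-score, differing from the plate sample mean either way at a set confidence level, mostly lower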
Target sequence (P08482 whole entry, looked up): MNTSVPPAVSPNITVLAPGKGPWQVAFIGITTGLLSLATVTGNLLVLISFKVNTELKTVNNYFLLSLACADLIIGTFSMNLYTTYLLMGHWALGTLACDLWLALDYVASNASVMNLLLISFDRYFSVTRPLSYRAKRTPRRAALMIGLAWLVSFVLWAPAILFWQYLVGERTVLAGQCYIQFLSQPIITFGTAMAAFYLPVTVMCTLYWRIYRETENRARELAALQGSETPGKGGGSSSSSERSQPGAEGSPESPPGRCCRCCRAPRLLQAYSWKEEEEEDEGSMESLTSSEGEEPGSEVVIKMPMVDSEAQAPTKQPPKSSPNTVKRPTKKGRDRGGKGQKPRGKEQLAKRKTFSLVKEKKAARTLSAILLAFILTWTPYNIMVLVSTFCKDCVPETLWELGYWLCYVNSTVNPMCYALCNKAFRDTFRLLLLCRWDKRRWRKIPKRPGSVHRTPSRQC
M1 ag – agonists of M1 muscarinic receptor | B-score at 10 µM | CHO-M1 cells, Fluo-4 calcium fluorescence, agonist mode; hits give high values | 64,000 tested, 3% active | AID 626;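 active = fluorescence rise, raw or as B-score row- and column-corrected plate score, outside the 99.7% band of its plate's samples, either direction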
PLAP act – human PLAP activation; P05187; purified PLAP enzyme, luminescent substrate read-out; hits give high values; activation fold at 20 µM; 96,000 tested, 1.2% active; AID 696; in the data active = activation fold above about 2
Cav32 inh – inhibitors of human Cav3.2 T-type calcium channel. Cav3.2-expressing cells, Fluo-4 calcium fluorescence FDSS; hits give low values. AID 449739. B-score at 10 µM. O95180. 100,000 tested, 4% active;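 active = single-dose well whose peak fluorescence ratio is a statistical outlier from its plate by either plate-standardised score or position-corrected B-score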
Active calls of the source: *; . = not tested or not shown. In the library only some 7.6% were active in any assay of this set; here they are far more common.

SMILES	M1 antagonist	M1 ag	PLAP act	Cav32 inh
CCOc1ccc2[nH]c(=O)c(CN(Cc3cccs3)Cc3nnnn3C(C)(C)CC)cc2c1	0.77	0.92	1.7	-1.2
CCOC(=O)c1sc(=S)n(Cc2ccccc2)c1N	-0.41	0.31	0.8	-6.7*
CCOC(=O)N1CCN(C(=O)C2CCC(C(=O)N3CCN(C(=O)OCC)CC3)CC2)CC1 (centres undefined)	1.7	0.0027	.	.
Cc1nn2c(-c3ccccc3)nnc2c2ccccc12	2.1*	0.34	1.1	2.2
O=C(Nc1cccc(Cl)c1)N1CCN(c2ncccn2)CC1	0.55	0.14	0.8	-2.8
O=C(CN(CC1CCCO1)C(=O)CNS(=O)(=O)c1ccc(Cl)cc1)NCCc1ccccc1 (centres undefined)	.	.	1	-2.1
CC1(C)CC(=O)C2=C(C1)c1c(ccc3ccccc13)NC2c1ccc(Br)o1 (centres undefined)	.	.	0.7	-1.4
O=S(=O)(Nc1nc(-c2sccc2Cl)cs1)c1cc(Cl)ccc1Cl	.	.	1.3	-7.1*
COCCn1nnnc1C(c1cccs1)N1CCN(c2cccc(C(F)(F)F)c2)CC1 (centres undefined)	.	.	1.2	-5.4*
O=C(CN1CCCC1)Nc1c2c(nc3ccccc13)N(Cc1ccccc1)CC2	.	.	2*	1.1
COc1ccc(S(=O)(=O)NCCc2c(C)nn(C)c2Oc2ccccc2)cc1	.	.	1.1	-1.6
CCOC(=O)c1ccc(Nc2nc(C)cc(C)c2C#N)cc1	0.42	0.68	0.8	-0.029
COc1ccccc1-c1cc2ccccc2[nH]1	.	.	.	-0.57
COc1ccc(-n2nnnc2-c2cccc(OC)c2)cc1	1.3	0.84	0.9	-2.7
CCOC(=O)c1ccc(NC(=O)CSc2nnc(CNc3ccc(C)cc3)n2C)cc1	.	.	.	-0.96
COc1cc(OC)c(CN2CCCCCCC2)cc1Br	.	.	0.6	-0.051
S=c1[nH]nc(-c2ccncc2)n1Cc1ccccc1	0.41	0.6	2*	0.48
COc1ccc(CCNC(=O)N2c3ccccc3Sc3ccccc32)cc1	.	.	.	-5.9*
O=C(CCCSc1nc2ccccc2[nH]1)Nc1nnc(-c2ccccc2)o1	0.014	0.52	2.1*	.
CC1CCCC/C1=N\NS(=O)(=O)c1ccc(Br)cc1 (centres undefined)	.	.	1.2	-2
O=C1CC(NC23CC4CC(CC(C4)C2)C3)C(=O)N1c1ccc2c(c1)OCO2 (centres undefined)	0.58	-1.2	1	1.5
O=c1c(-c2ccc(Cl)cc2)[n+]([O-])c2ccccc2n1O	-0.71	28*	1	-1.8
Cc1ccc2cc(CN(Cc3nnnn3C3CCCCC3)CC3CCCO3)c(=O)[nH]c2c1 (centres undefined)	1.2	-0.32	1.5	-2.6*
Cc1cc(C)nc(NC2=NCC(=O)N2c2ccccc2)n1	-0.39	-0.057	2.4*	-0.07
CCCCc1nc(NCCNC(=O)c2ccccc2)c(C#N)c2c1CSC(C)(C)C2	.	.	1.6	-4.5*
SMILES	M1 antagonist	M1 ag	PLAP act	Cav32 inh
Clc1ccc2c(c1)-c1nnc(Br)n1-c1ccccc1S2	.	.	.	-3.9*
O=C(N/N=C/c1ccc(O)c(O)c1)c1ccc(CSc2cccc3cccnc23)cc1	.	.	1.3	0.29
CCOC(=O)C1=C(C)N(C)C(=O)NC1c1ccccc1OC (centres undefined)	-0.14	-0.12	0.9	0.1
Cc1ccc(C)c(S(=O)(=O)NCc2ccc(C(=O)NCc3ccco3)cc2)c1	.	.	.	-2.3
Cc1cc(OCc2nn[nH]n2)c2c(C)c(Cc3ccccc3)c(=O)oc2c1	-0.17	0.12	1.4	0.84
Cc1cc(C(=O)CSc2nnc(Nc3ccccc3F)s2)c(C)n1CC1CCCO1 (centres undefined)	-1.2	1.6	1.9	-6.9*
COc1cc(C(=O)Nc2cc(-c3ccccc3)[nH]n2)cc(OC)c1OC	-0.24	0.82	2.3*	-1.7
Cc1ccc(C(=O)NCCSc2ccccc2)cc1S(=O)(=O)Nc1ccccc1	.	.	1.3	-5.8*
O=C(/C=C/c1cc([N+](=O)[O-])ccc1OC(F)F)NCc1ccc(F)cc1	.	.	0.7	-6.1*
CCN(CC)C(=O)C1CCCN(c2ccc([N+](=O)[O-])cc2/C=N/NC(=O)c2cccc([N+](=O)[O-])c2)C1 (centres undefined)	.	.	1.3	.
Cc1ccc(C(=O)C(C)OC(=O)C2CC(=O)N(C3CCCCC3)C2)cc1 (centres undefined)	-1.3	-0.93	1.1	-4
O=C(Cn1c(-c2cscn2)nc2ccccc21)Nc1ccccc1F	.	.	1.1	-0.4
